We go through 40 compounds from PubChem BioAssay (Tox21).

Inconclusive results are not listed. A call without a number means that no potency is given here. Activity calls are given as the source filed them. Calls follow the shape of the dose curve; as a rule, active = well fitted cell-killing curve with a large enough effect in the repeat runs; inconclusive = weak or mixed curves, or effect the other way; inactive = no such curve, though single readings can be large or run the other way.

This test in a line: qHTS assay for small molecule activators of the heat shock response signaling pathway - cell viability counter screen (AID 743209). Also: nearly all actives have a fitted effect of over 50% in size. As to conditions: HSE-bla HeLa viability, CellTiter-Glo luminescence, 5 h; series mostly up to 62.6 µM. An excerpt: U.S. Tox21 Program National Center for Advancing Translational Sciences [NCATS] NIH Chemical Genomics Center [NCGC] U.S. Environmental Protection Agency [EPA] National Institutes of Environmental Health Sciences [NIEHS] National Toxicology Program [NTP] U.S. Food and Drug Administration [FDA] Tox21 Assay Overview: Various chemicals, environmental and physiological stress conditions may lead to the activation of heat shock response/ unfolded protein response (HSR/UPR). There are three heat shock transcription factors (HSFs) (HSF-1, -2, and -4) mediating transcriptional regulation of the human HSR. To identify the compounds that activate HSR signaling, HSE-bla HeLa cell line (Invitrogen, Carlsbad, CA, USA) containing a beta-lactamase reporter gene under the control of the heat shock response elements was used to screen Tox21 10K compound library. The cytotoxicity of the Tox21 compound library against the HSE-bla HeLa cell line was tested in parallel by measuring the cell viability using CellTiter-Glo assay (Promega, Madison, WI) in the same wells.
Tox21 Assay Protocol Summary: The CellSensor HSE-bla HeLa cells (Invitrogen, Carlsbad, CA, USA) were dispensed at 1500 cells/6uL/well into 1536-well black wall/clear bottom plates using a Multidrop combi (Thermo Fisher Scientific, Waltham, MA) dispenser. After the assay plates were incubated at 37 C and 5% CO2 overnight, 23 nL of compounds dissolved in DMSO, positive controls or DMSO only was transferred to the assay plate by a Pintool station (Kalypsys, San Diego, CA). The plates were incubated at 37 C for 5 h. After 1 uL of LiveBLAzerTM B/G FRET substrate was added using a Flying Reagent Dispenser (FRD, Beckman Coulter, Indianapolis, IN, USA), the plates were incubated at room temperature for 2.5 h, and fluorescence intensity was measured by an Envision plate reader (PerkinElmer, Shelton, CT). For cell viability readout that measures cytotoxicity, 3 ul/well of CellTiter-Glo reagent was added into the assay plates using a FRD. After 30 min incubation at room temperature, the luminescence intensity in the plates was measured using a ViewLux (PerkinElmer) plate reader.
Turning to `N#CCC(=O)O`, the Potency result is “inactive”.

Turning to `Cc1cc(C)cc(O)c1`, the Potency result is “inactive”.

`CCCOC(=O)NCCCN(C)C`: the Potency entry was “inactive”.

Consider `O=C1C(N(CO)C(=O)NCO)N(CO)C(=O)N1CO` (stereo not given), for which the Potency result was “inactive”.

Consider `Cc1ccc([N+](=O)[O-])cc1N`, for which the Potency result is “inactive”.

Consider `C=C1C[C@]23C[C@@]1(O)CC[C@H]2[C@@]12C=C[C@H](O)[C@@](C)(C(=O)O1)[C@H]2[C@@H]3C(=O)O`, for which the Potency entry is “inactive”.

For the compound `CC(=O)OC[C@H]1O[C@@](COC(C)=O)(O[C@H]2O[C@H](COC(C)=O)[C@@H](OC(C)=O)[C@H](OC(C)=O)[C@H]2OC(C)=O)[C@@H](OC(C)=O)[C@@H]1OC(C)=O`, the Potency result is “inactive”.

As to `CCc1cccc(O)c1`, the Potency entry is “inactive”.

Regarding `O=[N+]([O-])c1cc(C(F)(F)F)ccc1Cl`, the Potency result was “inactive”.

With `C=C(CC(=O)O)C(=O)O`, the Potency entry is “inactive”.

Regarding `OB(O)O`, the Potency result is “inactive”.

For `NC(N)=S`, the Potency entry is “inactive”.

Regarding `CC[N+](CC)(CC(=O)Nc1c(C)cccc1C)Cc1ccccc1`, the Potency result was “inactive”.

Consider `CC(=O)OCCC(C)C`, for which the Potency entry was “inactive”.

As to `CCCN(CCC)C(=O)SCC`, the Potency entry was “inactive”.

On to `CN1Cc2c(N)cccc2C(c2ccccc2)C1` (stereo not given), for which the Potency result was “inactive”.

Consider `C[Si](C)(C)N[Si](C)(C)C`, for which the Potency entry is “inactive”.

For the compound `Cc1ccc(C)c(S(=O)(=O)O)c1`, the Potency entry is “inactive”.

For the compound `COC(=O)CCCCC(=O)OC`, the Potency result is “inactive”.

Take `OCCOCCOCCOCCOCCO`: the Potency entry is “inactive”.

Turning to `CCOC(=O)c1ccc(O)cc1`, the Potency result was “inactive”.

With `CC(COCC(C)OC(=O)c1ccccc1)OC(=O)c1ccccc1` (stereo not given), the Potency entry was “inactive”.

`COCN(COC)c1nc(N(COC)COC)nc(N(COC)COC)n1`: the Potency entry was “inactive”.

As for `CCCCCCC(=O)O`, the Potency entry was “inactive”.

In the case of `C[n+]1ccn(CCO)c1`, the Potency entry is “inactive”.

On to `CC(=O)OC(C)(C)C1CC=C(C)CC1` (stereo not given), for which the Potency entry was “inactive”.

With `COc1ccccc1[N+](=O)[O-]`, the Potency result is “inactive”.

`CC(CN1c2ccccc2Sc2ccccc21)N(C)C` (stereo not given): the Potency entry is “inactive”.

As to `O=C(O)Cc1c[nH]c2ccccc12`, the Potency entry is “inactive”.

With `CC(=O)Nc1ccc(CC(=O)O)cc1`, the Potency entry was “inactive”.

Consider `COc1c2ccoc2cc2oc(=O)ccc12`, for which the Potency result was “inactive”.

In the case of `OC[C@H]1O[C@@H](Oc2ccc(O)cc2)[C@H](O)[C@@H](O)[C@@H]1O`, the Potency result was “inactive”.

Turning to `Cc1cc(C)c(O)c(C)c1`, the Potency result was “inactive”.

As for `COC(=O)/C=C\C(=O)OC`, the Potency entry was “inactive”.

For the compound `CCCCCCCC(=O)O`, the Potency entry is “inactive”.

Turning to `OCC(O)CS` (stereo not given), the Potency entry was “inactive”.

Take `O=Cc1ccc(CO)o1`: the Potency entry is “inactive”.

Turning to `OCC(CO)(CO)CO`, the Potency result is “inactive”.

`CCCCCCCCCCCC(=O)N(C)CC(=O)O`: the Potency entry is “inactive”.

As for `O=C1O[C@H]([C@H](O)CO)C(O)=C1O`, the Potency entry was “inactive”.
